PubChem BioAssay
Activity calls are given as the source filed them.

Tests used:
[1] = compound effects on differentiated 3T3-L1 adipocyte viability – cell-based, 3T3-L1 adipocytes, calcein-AM fluorescence, 48 h, basal, profiling panel (AID 1163); details: 3T3-L1 adipocytes viability, higher = more signal
[2] = compound effects on hepatocellular carcinoma cell viability – HepG2, calcein-AM fluorescence, 48 h, basal, profiling panel (AID 1164); details: higher = more signal
[3] = compound effects on multiple myeloma cell viability – MM1S, calcein-AM fluorescence, 48 h, basal, profiling panel (AID 1165); details: higher = more signal;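 note: viability of MM1S multiple myeloma cells under basal unstimulated conditions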
[4] = calcein-AM signal in unstimulated myeloma cells – cell-based, calcein-AM fluorescence, 48 h, PK04 Diversity Set, profiling panel (AID 1166); details: RPMI8226 myeloma viability, higher = more signal;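 note: cells grown under basal conditions without added stimulus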
[5] = JC-1 mitochondrial signal, unstimulated HepG2 cells – cell-based, JC-1 fluorescence, 24 h, 100 nL compound, profiling panel (AID 1167); details: HepG2 mitochondrial potential, higher = more signal
[6] = JC-1 mitochondrial signal, unstimulated adipocytes – cell-based, JC-1 fluorescence, 3T3-L1 adipocytes, 24 h, 100 nL compound, profiling panel (AID 1168); details: JC-1 mitochondrial fluorescence, higher = more signal, called active from +8 up or from −8 down
[7] = JC-1 mitochondrial signal, unstimulated myeloma cells – cell-based, JC-1 fluorescence, RPMI8226, 24 h, 100 nL compound, profiling panel (AID 1169); details: JC-1 mitochondrial potential fluorescence, higher = more signal
[8] = JC-1 mitochondrial signal, unstimulated MM1S myeloma – cell-based, JC-1 fluorescence, 24 h, 100 nL compound, profiling panel (AID 1170); details: MM1S mitochondrial potential, higher = more signal
[9] = resazurin metabolic signal in A549 cells – cell-based, resazurin fluorescence, 24 h, PK04 Diversity Set, profiling panel (AID 1171); details: A549 viability, higher = more signal, called active from +8 up or from −8 down
[10] = resazurin metabolic signal in HepG2 cells – cell-based, resazurin fluorescence, 24 h, PK04 Diversity Set, profiling panel (AID 1172); details: HepG2 viability, higher = more signal
[11] = budding yeast growth changes without added modifier – OD600, strain BY4716, 24 h, basal condition, primary screen (AID 1173); details: S. cerevisiae BY4716 growth, OD600, 24 h; higher = more signal, called active from +8 up or from −8 down
[12] = viability profiling in MM1S myeloma cells – cell-based, resazurin fluorescence, basal, 24 h, PK04 Diversity Set, profiling panel (AID 1174); details: higher = more signal, called active from +8 up or from −8 down
[13] = target: Dihydroorotate dehydrogenase (quinone), mitochondrial (Plasmodium falciparum (isolate 3D7)) (UniProt Q08210); assay: inhibition of P. falciparum DHODH – biochemical, C-terminal His tag, absorbance 600 nm, primary screen (AID 1175); details: PfDHODH enzyme, DCIP absorbance 600 nm; higher = more signal, called active from +8 up or from −8 down;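 note: recombinant parasite enzyme with a five histidine tag at its C terminus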
[14] = growth modulation of vineyard yeast isolate – strain RM11-1a, OD600, basal, 24 h, primary screen (AID 1177);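 note: cultures grown under basal conditions with no added stressor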; details: S. cerevisiae RM11-1a growth, OD600, 24 h; higher = more signal, called active from +8 up or from −8 down
[15] = growth of efflux-deficient E. coli DRC39 – strain DRC39, OD650, 24 h, E. coli filamentation inducers, primary screen (AID 1178);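 note: growth measured as culture turbidity by optical density at 650 nm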; details: E. coli DRC39 acrAB, higher = more signal, called active from +8 up or from −8 down
[16] = growth of efflux-deficient E. coli DRC39 – strain DRC39, OD650, 48 h, E. coli filamentation inducers, primary screen (AID 1179);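 note: screen aims at cell division blockers that make cells filament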; details: E. coli DRC39 delta-acrAB growth, higher = more signal, called active from +8 up or from −8 down
[17] = viability profiling in RPMI8226 myeloma cells – cell-based, resazurin fluorescence, basal, 24 h, PK04 Diversity Set, profiling panel (AID 1180); details: higher = more signal;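 note: RPMI8826 multiple myeloma cell line at 5000 cells per well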
[18] = target: E3 ubiquitin-protein ligase XIAP (Homo sapiens) (UniProt P98170); assay: small molecules binding XIAP protein – biophysical, small-molecule microarray, fluorescence 635 nm, primary screen (AID 1181); details: higher = more signal;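 note: score merges 667 nm emission and signal to noise over triplicate slides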
[19] = system: XIP peptide (Xip251-270) binding; assay: XIP fragment 251-270 binding compounds – biochemical, small-molecule microarray, fluorescence 635/667 nm, 0.1 µg/mL protein, primary screen (AID 1182); details: fluorescent protein binding, 635 nm, higher = more signal, called active from +8 up or from −8 down
[20] = system: XIP peptide (Xip251-270); assay: compounds binding XIP fragment 251-270 – biochemical, small-molecule microarray, fluorescence 635/667 nm, 0.5 µg/mL protein, primary screen (AID 1183); details: fluorescence 635 nm, higher = more signal

Dihydroorotate dehydrogenase (quinone), mitochondrial (Plasmodium falciparum (isolate 3D7)), sequence (Q08210 whole entry, looked up): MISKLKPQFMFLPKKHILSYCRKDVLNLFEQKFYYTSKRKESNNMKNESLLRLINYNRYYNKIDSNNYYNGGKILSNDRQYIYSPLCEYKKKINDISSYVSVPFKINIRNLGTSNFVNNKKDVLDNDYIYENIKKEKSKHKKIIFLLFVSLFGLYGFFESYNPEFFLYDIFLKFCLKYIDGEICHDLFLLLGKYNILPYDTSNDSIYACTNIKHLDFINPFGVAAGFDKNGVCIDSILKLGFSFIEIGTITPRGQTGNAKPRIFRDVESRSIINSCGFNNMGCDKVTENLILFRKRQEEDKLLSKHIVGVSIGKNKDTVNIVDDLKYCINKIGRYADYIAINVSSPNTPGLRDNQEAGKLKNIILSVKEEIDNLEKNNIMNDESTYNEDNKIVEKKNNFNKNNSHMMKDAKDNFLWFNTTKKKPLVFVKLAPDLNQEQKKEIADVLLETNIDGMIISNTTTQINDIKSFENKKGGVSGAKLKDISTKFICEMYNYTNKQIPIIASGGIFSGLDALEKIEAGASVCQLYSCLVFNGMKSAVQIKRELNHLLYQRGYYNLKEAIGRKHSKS
E3 ubiquitin-protein ligase XIAP (Homo sapiens), sequence (P98170 whole entry, looked up, the tested form may be a part): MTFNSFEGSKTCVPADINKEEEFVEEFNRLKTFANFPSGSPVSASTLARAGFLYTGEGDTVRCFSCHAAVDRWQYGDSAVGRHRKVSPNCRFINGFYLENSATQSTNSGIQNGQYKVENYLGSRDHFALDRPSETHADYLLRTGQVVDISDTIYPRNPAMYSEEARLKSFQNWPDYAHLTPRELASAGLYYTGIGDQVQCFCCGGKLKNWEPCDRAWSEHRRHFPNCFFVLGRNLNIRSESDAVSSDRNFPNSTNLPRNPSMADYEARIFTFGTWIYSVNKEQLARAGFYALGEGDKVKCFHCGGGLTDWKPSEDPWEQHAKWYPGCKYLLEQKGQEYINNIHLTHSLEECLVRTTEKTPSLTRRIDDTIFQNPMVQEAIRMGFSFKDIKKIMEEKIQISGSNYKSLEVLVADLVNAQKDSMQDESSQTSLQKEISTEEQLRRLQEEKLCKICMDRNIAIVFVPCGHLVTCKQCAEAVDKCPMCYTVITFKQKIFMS

| Compound | z-score [1] | z-score [2] | z-score [3] | z-score [4] | z-score [5] | z-score [6] | z-score [7] | z-score [8] | z-score [9] | z-score [10] | z-score [11] | z-score [12] | composite z-score [13] | z-score [14] | z-score [15] | z-score [16] | z-score [17] | composite z-score [18] | composite z-score [19] | composite z-score [20] |
| --- | --- | --- | --- | --- | --- | --- | --- | --- | --- | --- | --- | --- | --- | --- | --- | --- | --- | --- | --- | --- |
| C=CCC(OC(C)=O)[C@@H]1[C@@H](N(Cc2cc3ccccc3o2)C(=O)c2ccc(-c3ccccc3)cc2)c2cc(OCCCO)ccc2N1C(=O)c1ccc(-c2ccccc2)cc1 (stereo not given in full) | 0.893 | 0.249 | 0.402 | -0.777 | 3.06 | 0.604 (inactive) | -0.557 | 0.511 | 1.15 (inactive) | 0.634 | 0.18 (inactive) | 1.28 (inactive) | 0.192 (inactive) | 0.975 (inactive) | 1.47 (inactive) | 1.07 (inactive) | 0.996 | -0.102 | -0.547 (inactive) | -0.599 |
| O=C(O)[C@H]1C[C@H]2C(=O)NCC(=O)N2[C@H]1c1cccc(OCCO)c1 | 0.926 | -0.59 | -1.13 | -0.319 | 1.27 | -0.116 (inactive) | -0.186 | 1.14 | -0.0876 (inactive) | 0.354 | -1.62 (inactive) | 1.21 (inactive) | -1.04 (inactive) | -1.25 (inactive) | 0.712 (inactive) | -0.057 (inactive) | 0.62 | 0.182 | 0.865 (inactive) | 0.938 |
| C=C(/C(=C/C[C@H](OC(=O)c1ccncc1)c1cccc(OCCO)c1)c1cc(C(=O)OC)ccc1OC)C(C)C | 1.7 | -0.712 | -0.026 | 0.566 | 2.15 | 0.746 (inactive) | 0.0166 | 0.343 | 2.01 (inactive) | 0.731 | -0.177 (inactive) | 1.8 (inactive) | -0.494 (inactive) | -1.06 (inactive) | 1.17 (inactive) | 0.196 (inactive) | 0.987 | -0.153 | 0.236 (inactive) | 0.256 |
| C=CC[C@@]1(C(=O)NCc2ccccc2)N=C(c2ccc(OCCCO)cc2)O[C@@H]1c1ccccc1 | 0.791 | -1.01 | -2.93 | -4.46 | 0.0411 | 1.84 (inactive) | -1.23 | 0.199 | 0.0074 (inactive) | 0.547 | -2.16 (inactive) | -0.47 (inactive) | -0.904 (inactive) | -1.23 (inactive) | 0.254 (inactive) | -0.124 (inactive) | -1.48 | 1.49 | 0.624 (inactive) | 0.784 |
| O=C1O[C@H](c2ccccc2)[C@H](c2ccccc2)N2[C@H]1[C@@H](C(=O)Nc1nc3ccccc3s1)[C@]1(C(=O)Nc3ccc(C#CCCO)cc31)[C@H]2c1ccccc1OCCO | 1.87 | 0.383 | -1 | -0.198 | -2.75 | 1.18 (inactive) | -0.8 | -1.16 | 0.411 (inactive) | 0.253 | 0.243 (inactive) | 0.228 (inactive) | -0.244 (inactive) | 1.07 (inactive) | 0.381 (inactive) | 0.391 (inactive) | -0.914 | 0.15 | 1.52 (inactive) | 0.732 |
| C=C(C(=O)CC[C@@H](OC(C)=O)c1ccccc1OCCO)C(C)C | -0.161 | -0.9 | -0.951 | 0.0365 | -0.75 | 0.544 (inactive) | -0.0109 | 0.0542 | 0.788 (inactive) | 0.166 | -13 (active) | 0.932 (inactive) | -3.59 (inactive) | 0.0933 (inactive) | 1.33 (inactive) | 0.928 (inactive) | 1.57 | -0.0163 | 0.888 (inactive) | 0.565 |
| COCCCNC(=O)[C@@]1(Cc2ccccc2CN=[N+]=[N-])COC(c2ccc(OCCCO)cc2)=N1 | 1.08 | 0.501 | -2.46 | -0.77 | 0.287 | 1.33 (inactive) | -0.724 | -0.376 | 0.616 (inactive) | 1.8 | -1.66 (inactive) | 0.0645 (inactive) | -0.49 (inactive) | 0.493 (inactive) | 2 (inactive) | 1.61 (inactive) | 0.693 | -0.0525 | 1.94 (inactive) | 0.866 |
| NC(=O)N1C(=O)C2C(C1=O)C1C=C(c3ccc(CO)cc3)C2C(C2CC2)N1Cc1cc2c(cc1Br)OCO2 (stereo not given) | 1.32 | -0.282 | -0.767 | -1.11 | 1.26 | 1.44 (inactive) | -0.3 | 0.463 | 0.761 (inactive) | 0.627 | -3.17 (inactive) | 0.814 (inactive) | -0.692 (inactive) | -1.02 (inactive) | 1.36 (inactive) | 0.422 (inactive) | 0.298 | -0.143 | 1.06 (inactive) | -0.673 |
| CC(C)C[C@@H]1NC(=O)[C@@]23C(=O)N[C@@H](Cc4ccccc4)C2[C@H](C)[C@@]2(C)O[C@H]2C3/C=C/C/C=C\CNC(=O)[C@H](Cc2ccccc2)NC1=O (stereo not given in full) | 1.14 | 0.331 | 0.0263 | -0.928 | 1.42 | 0.868 (inactive) | -0.0886 | 0.851 | 0.703 (inactive) | 0.182 | -2.28 (inactive) | -0.295 (inactive) | 0.113 (inactive) | -0.748 (inactive) | 2.7 (inactive) | 1.22 (inactive) | 0.468 | 0.52 | 0.0183 (inactive) | 0.789 |
